Laboratory results as given in PubChem BioAssay (NCATS).
Records with an inconclusive call do not appear. Where a call stands in place of a potency, no number is given. Activity calls are given as the source filed them. Calls come from the whole dose curve; as a rule, active = well fitted cell-killing curve with a large enough effect; inconclusive = small, poorly fitted or top-dose-only effect; inactive = no such curve, though single readings can be large or run the other way.

test: qHTS of pediatric cancer cell lines to identify multiple opportunities for drug repurposing: Primary screen for Rh30 cells (AID 1347107); settings: Rh30 rhabdomyosarcoma viability, CellTiter-Glo luminescence, 48 h; series mostly up to 46 µM; note: nearly all actives have a fitted effect of over 75% in size
Method in brief: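 Viability after 48 h compound treatment at 37C, 500-1,000 cells/well, read as ATP luminescence with CellTiter-Glo. Primary screens used 11-point (MIPE, 0.78 nM-46 µM) or 8-point (NPC, 0.59 nM-46 µM) final concentrations; follow-up screens used 11-point dilutions.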
Potency is the fitted concentration of half-maximal effect.

Row | Compound | Potency
1 | O=C1NC(O)CCN1[C@@H]1O[C@H](CO)[C@H](O)[C@H]1O (stereo partly drawn) | inactive
2 | C[C@]12C=CC(=O)N[C@@H]1CC[C@H]1[C@H]3CC[C@@H](C(=O)Nc4cc(C(F)(F)F)ccc4C(F)(F)F)[C@@]3(C)CC[C@@H]12 | inactive
3 | CCn1c(=O)c2c(nc(C=Cc3ccc(OC)c(OC)c3)n2C)n(CC)c1=O | inactive
4 | Cn1cnc2c(F)c(Nc3ccc(Br)cc3F)c(C(=O)NOCCO)cc21 | inactive
5 | CC(C)N(CC[C@H](c1ccccc1)c1cc(CO)ccc1O)C(C)C | inactive
6 | C=C[C@@H]1CN2CCC1C[C@H]2[C@H](O)c1ccnc2ccc(OC)cc12 (stereo partly drawn) | inactive
7 | CC1(C)[C@H](O[C@H]2O[C@H](C(=O)O)[C@@H](O)[C@H](O)[C@H]2O[C@@H]2O[C@H](C(=O)O)[C@@H](O)[C@H](O)[C@H]2O)CC[C@@]2(C)[C@H]1CC[C@]1(C)[C@H]2C(=O)C=C2[C@H]3C[C@@](C)(C(=O)O)CC[C@]3(C)CC[C@]21C | inactive
8 | COc1cccc2c1C(=O)c1c(O)c3c(c(O)c1C2=O)C[C@@](O)(C(=O)CO)C[C@@H]3O[C@H]1C[C@H](N)[C@H](OC2CCCCO2)[C@H](C)O1 (stereo partly drawn) | inactive
9 | C[C@H](NC(=O)Cc1cc(F)cc(F)c1)C(=O)N[C@H](C(=O)OC(C)(C)C)c1ccccc1 | inactive
10 | CCCCCCCCCCCC(CC1OC(=O)C1CCCCCC)OC(=O)C(CC(C)C)NC=O (stereo not drawn) | inactive
11 | C=CCNc1c(O)cc2c(O)c1C[C@@H](C)C[C@H](OC)[C@@H](O)[C@@H](C)C=C(C)[C@H](OC(N)=O)[C@@H](OC)C=CC=C(C)C(=O)N2 | inactive
12 | C[C@@H]1CC[C@@]2(OC1)OC1CC3C4CC=C5CC(O)CCC5(C)C4CCC3(C)C1[C@@H]2C (stereo partly drawn) | inactive
13 | COC(=O)[C@@H]1[C@H]2C[C@@H]3c4[nH]c5ccccc5c4CCN3C[C@@H]2CC[C@@H]1O | inactive
14 | CC[C@H]1OC(=O)[C@H](C)[C@@H](O[C@H]2C[C@@](C)(OC)[C@@H](O)[C@H](C)O2)[C@H](C)[C@@H](O[C@@H]2O[C@@H](C)C[C@H](N(C)C)[C@@H]2O)[C@](C)(O)C[C@@H](C)C(=O)[C@H](C)[C@@H](O)[C@]1(C)O | inactive
15 | CC(Oc1ccc(O)cc1)(P(=O)(O)O)P(=O)(O)O | inactive
16 | C[C@@H](Cc1cc2c(c(C(N)=O)c1)N(CCCO)CC2)NCCOc1ccccc1OCC(F)(F)F | inactive
17 | COc1ccc(C(C)=O)c(O)c1 | inactive
18 | C[C@@H]1[C@H](C)CC[C@]2(C(=O)O)CC[C@]3(C)C(=CC[C@@H]4[C@@]5(C)C[C@@H](O)[C@H](O)[C@@](C)(CO)[C@H]5CC[C@]43C)[C@@H]12 | inactive
19 | C[C@H]1COc2c(N3CCN(C)CC3)c(F)cc3c(=O)c(C(=O)O)cn1c23 | inactive
20 | CC(C)C[C@H](NC(=O)CNC(=O)c1cc(Cl)ccc1Cl)B1OC(=O)CC(CC(=O)O)(C(=O)O)O1 (stereo partly drawn) | 1480 nM (active)
21 | CCCCCCCCCCCCc1ccc(S(=O)(=O)Nc2nncs2)cc1 | inactive
22 | Cn1cc(C=CC(=O)c2cccc(F)c2)cc1C=CC(=O)NO | inactive
23 | C=C1CCC2[C@](C)(CO)C(O)CC[C@]2(C)C1CC=C1C(=O)OCC1O (stereo partly drawn) | inactive
24 | NC(=NCCCCCCN=C(N)N=C(N)Nc1ccc(Cl)cc1)N=C(N)Nc1ccc(Cl)cc1 | 4690 nM (active)
25 | c1coc(CNc2ncnc3nc[nH]c23)c1 | inactive
26 | CCCCCCCN(CC)CCCC(O)c1ccc(NS(C)(=O)=O)cc1 (stereo not drawn) | inactive
27 | COc1ccc2cc([S+]([O-])Cc3ncc(C)c(OC)c3C)nc2c1 | inactive
28 | CC(=O)O[C@H]1C[C@@H]2CC[C@H]3[C@H]4C[C@H]([N+]5(C)CCCCC5)[C@@H](OC(C)=O)[C@@]4(C)CC[C@@H]3[C@@]2(C)C[C@H]1[N+]1(C)CCCCC1 | inactive

test: qHTS of pediatric cancer cell lines to identify multiple opportunities for drug repurposing: Primary screen for Rh41 cells (AID 1347108); settings: Rh41 rhabdomyosarcoma viability, CellTiter-Glo luminescence, 48 h; series mostly up to 46 µM; note: nearly all actives have a fitted effect of over 70% in size
Method in brief: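 Quantitative HTS format: each compound titrated (MIPE 11 points from 0.78 nM, NPC 8 points from 0.59 nM) onto cells plated 5 hours earlier. After 48 h at 37 degrees C, CellTiter-Glo luminescence was recorded.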

Row | Compound | Potency
29 | O=C1NC(O)CCN1[C@@H]1O[C@H](CO)[C@H](O)[C@H]1O (stereo partly drawn) | inactive
30 | CC(C(C)N1CC(=O)NC(=O)C1)N1CC(=O)NC(=O)C1 (stereo not drawn) | inactive
31 | Cn1cnc2c(F)c(Nc3ccc(Br)cc3F)c(C(=O)NOCCO)cc21 | inactive
32 | CC(C)N(CC[C@H](c1ccccc1)c1cc(CO)ccc1O)C(C)C | inactive
33 | C=C[C@@H]1CN2CCC1C[C@H]2[C@H](O)c1ccnc2ccc(OC)cc12 (stereo partly drawn) | inactive
34 | CC1(C)[C@H](O[C@H]2O[C@H](C(=O)O)[C@@H](O)[C@H](O)[C@H]2O[C@@H]2O[C@H](C(=O)O)[C@@H](O)[C@H](O)[C@H]2O)CC[C@@]2(C)[C@H]1CC[C@]1(C)[C@H]2C(=O)C=C2[C@H]3C[C@@](C)(C(=O)O)CC[C@]3(C)CC[C@]21C | inactive
35 | Cc1ccc(O)c(C(CCN(C(C)C)C(C)C)c2ccccc2)c1 (stereo not drawn) | inactive
36 | CCCCCCCCCCCC(CC1OC(=O)C1CCCCCC)OC(=O)C(CC(C)C)NC=O (stereo not drawn) | inactive
37 | C=CCNc1c(O)cc2c(O)c1C[C@@H](C)C[C@H](OC)[C@@H](O)[C@@H](C)C=C(C)[C@H](OC(N)=O)[C@@H](OC)C=CC=C(C)C(=O)N2 | 2350 nM (active)
38 | C[C@@]12C(=O)OC(=O)[C@@]1(C)C1CCC2O1 | 3720 nM (active)
39 | C[C@@H]1CC[C@@]2(OC1)OC1CC3C4CC=C5CC(O)CCC5(C)C4CCC3(C)C1[C@@H]2C (stereo partly drawn) | inactive
40 | CS(=O)(=O)N1CCc2c(-c3cnc(N)nc3)nc(N3CCOCC3)nc21 | 833 nM (active)
41 | COC(=O)[C@@H]1[C@H]2C[C@@H]3c4[nH]c5ccccc5c4CCN3C[C@@H]2CC[C@@H]1O | inactive
42 | O=C(Nc1ccc(Oc2ccnc3[nH]ccc23)c(F)c1)c1cccn(-c2ccc(F)cc2)c1=O | inactive
43 | CC[C@H]1OC(=O)[C@H](C)[C@@H](O[C@H]2C[C@@](C)(OC)[C@@H](O)[C@H](C)O2)[C@H](C)[C@@H](O[C@@H]2O[C@@H](C)C[C@H](N(C)C)[C@@H]2O)[C@](C)(O)C[C@@H](C)C(=O)[C@H](C)[C@@H](O)[C@]1(C)O | inactive
44 | C=CC(=O)Nc1cccc(Nc2nc(NC3CCC(N(C)C)CC3)nc3c2ncn3C(C)C)c1 (stereo not drawn) | 20.9 nM (active)
45 | CC(Oc1ccc(O)cc1)(P(=O)(O)O)P(=O)(O)O | inactive
46 | C[C@@H](Cc1cc2c(c(C(N)=O)c1)N(CCCO)CC2)NCCOc1ccccc1OCC(F)(F)F | inactive
47 | C[C@@H]1[C@H](C)CC[C@]2(C(=O)O)CC[C@]3(C)C(=CC[C@@H]4[C@@]5(C)C[C@@H](O)[C@H](O)[C@@](C)(CO)[C@H]5CC[C@]43C)[C@@H]12 | inactive
48 | N#CNC(=NCCCCCCOc1ccc(Cl)cc1)Nc1ccncc1 | 5.9 nM (active)
49 | C[C@H]1COc2c(N3CCN(C)CC3)c(F)cc3c(=O)c(C(=O)O)cn1c23 | inactive
50 | CC(C)C[C@H](NC(=O)CNC(=O)c1cc(Cl)ccc1Cl)B1OC(=O)CC(CC(=O)O)(C(=O)O)O1 (stereo partly drawn) | 296 nM (active)
51 | CNC(=O)c1cccc(-c2ccc3c(N4CCOC[C@H]4C)nc(N4CCOC[C@H]4C)nc3n2)c1 | 118 nM (active)
52 | C=C1CCC2[C@](C)(CO)C(O)CC[C@]2(C)C1CC=C1C(=O)OCC1O (stereo partly drawn) | inactive
53 | NC(=NCCCCCCN=C(N)N=C(N)Nc1ccc(Cl)cc1)N=C(N)Nc1ccc(Cl)cc1 | 7430 nM (active)
54 | c1coc(CNc2ncnc3nc[nH]c23)c1 | inactive
55 | CCCCCCCN(CC)CCCC(O)c1ccc(NS(C)(=O)=O)cc1 (stereo not drawn) | inactive
56 | CCCNC(=O)[C@H]1O[C@H]1C(=O)N[C@H](C(=O)N1CCC[C@@H]1C(=O)OC)C(C)CC (stereo partly drawn) | 7430 nM (active)
57 | COc1ccc2cc([S+]([O-])Cc3ncc(C)c(OC)c3C)nc2c1 | inactive
58 | CC(=O)O[C@H]1C[C@@H]2CC[C@H]3[C@H]4C[C@H]([N+]5(C)CCCCC5)[C@@H](OC(C)=O)[C@@]4(C)CC[C@@H]3[C@@]2(C)C[C@H]1[N+]1(C)CCCCC1 | inactive
